Molecules are shown by their SMILES. A number with no mark means an inactive call. Records with an inconclusive call do not appear. Activity calls are given as the source filed them. Unless noted, calls follow the shape of the dose curve; as a rule, active = well fitted curve in either direction with a large enough effect (not every such curve was filed as active); inconclusive = small, poorly fitted or top-dose-only effect, or another doubt; inactive = flat fitted curve, though single readings scatter.

Test [1] deals with Lysosomal acid glucosylceramidase (Homo sapiens) (UniProt P04062). Kind of test: Glucocerebrosidase-p2 (AID 348; in the data active = potency below about 10 µM; also: potency is read from the fitted curve at half-maximal effect). The settings on record: purified GBA, blue fluorogenic substrate, 40 min. The method in brief: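 Normal human glucocerebrosidase (0.2 nM) with blue fluorogenic substrate (80 uM final) in citrate/phosphate pH 5.9 with 10mM sodium taurocholate, 0.01% tween-20; 40 min RT, NaOH/glycine stop; fluorescence Ex 365/Em 440; AC50 from a titration from 0.6 nM upwards.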
Chain of Lysosomal acid glucosylceramidase (Homo sapiens) (P04062 whole entry, looked up): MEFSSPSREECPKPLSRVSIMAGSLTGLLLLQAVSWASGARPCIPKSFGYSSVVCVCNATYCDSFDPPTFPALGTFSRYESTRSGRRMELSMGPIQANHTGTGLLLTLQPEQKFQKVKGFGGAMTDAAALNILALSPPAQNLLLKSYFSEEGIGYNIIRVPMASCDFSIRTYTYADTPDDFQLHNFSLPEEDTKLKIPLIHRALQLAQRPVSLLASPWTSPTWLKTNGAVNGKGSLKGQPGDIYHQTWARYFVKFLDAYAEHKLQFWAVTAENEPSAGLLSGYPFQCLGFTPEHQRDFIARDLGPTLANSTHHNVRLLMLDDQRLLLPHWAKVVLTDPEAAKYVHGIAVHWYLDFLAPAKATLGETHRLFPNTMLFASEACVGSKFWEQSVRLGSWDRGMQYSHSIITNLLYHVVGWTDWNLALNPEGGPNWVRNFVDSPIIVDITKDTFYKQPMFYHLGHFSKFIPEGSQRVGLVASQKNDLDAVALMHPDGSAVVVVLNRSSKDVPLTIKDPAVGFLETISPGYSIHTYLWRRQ

Test [2] can be described thus: AP1 Signaling Pathway (AID 357). Also: % is scaled to controls: 0 for no effect and ±100 for the full control effect. The note with it: ME-180 AP-1-bla reporter, EGF-induced, beta-lactamase ratio, 5 h; at 7.69 µM (top of the series) unless noted. A digest of the protocol: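 A ratiometric CCF4 readout (405 nm excitation; 460 and 530 nm emission) quantified AP-1-driven beta-lactamase in ME-180 cells after 5 h with compound and EC50 EGF; AC50 values were derived for activators and inhibitors.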

In test [3] the target is Cytochrome P450 1A2 (Homo sapiens) (UniProt P05177). The experiment in a line: p450-cyp1a2 (AID 410; calls by dose curve; also: potency is read from the fitted curve at half-maximal effect;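 as to activity change, negative = inhibition: -100% = full effect of reference inhibitor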). The note with it: recombinant CYP1A2, luciferin-ME demethylation, luminescence; series mostly up to 11.4 µM. The method in brief: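 Read-out is luminescence from luciferin produced by CYP1A2 demethylation of Luciferin-ME (100uM, at Km). Detection reagent stopped the 60 min NADPH-dependent reaction; signals were normalized to 57 uM furafylline.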
Chain of Cytochrome P450 1A2 (Homo sapiens) (P05177 whole entry, looked up): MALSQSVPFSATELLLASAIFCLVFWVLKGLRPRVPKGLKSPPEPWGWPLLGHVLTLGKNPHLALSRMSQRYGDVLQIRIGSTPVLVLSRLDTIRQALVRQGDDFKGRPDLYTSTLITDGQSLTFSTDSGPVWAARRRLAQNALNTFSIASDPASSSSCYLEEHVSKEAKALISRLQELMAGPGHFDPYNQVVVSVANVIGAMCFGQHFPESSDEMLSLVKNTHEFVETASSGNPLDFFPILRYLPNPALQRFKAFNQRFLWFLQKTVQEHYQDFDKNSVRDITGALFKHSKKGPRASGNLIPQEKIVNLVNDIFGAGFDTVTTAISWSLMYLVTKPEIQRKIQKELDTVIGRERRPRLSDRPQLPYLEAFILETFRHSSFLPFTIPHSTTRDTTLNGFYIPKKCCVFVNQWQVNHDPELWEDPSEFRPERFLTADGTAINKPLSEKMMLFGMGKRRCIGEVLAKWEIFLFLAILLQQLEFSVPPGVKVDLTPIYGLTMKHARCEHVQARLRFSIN

Test [4] is described as follows: NFAT Signaling Pathway (AID 444).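 Also: carbachol stimulus at about its EC50 of 1 µM final; % is scaled to controls: 0 for no effect and ±100 for the full control effect.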 The settings on record: Jurkat NFAT-bla M1, carbachol, beta-lactamase ratio, 5 h; at 7.69 µM (top of the series) unless noted. A digest of the protocol:
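Read-out: CCF4 FRET ratio (460 nm/530 nm) after 1 h RT dye loading, used for %activity and AC50 from titration series. Cells: Jurkat NFAT-β-lactamase/M1 line, treated with compound plus 1 uM carbachol for 5 h, 37 °C.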

The target in test [5] is Glucocorticoid receptor (Homo sapiens) (UniProt P04150). Kind of test: GR-GFP Redistribution (AID 450;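 active = compounds whose dose series gives a full or clear partial fitted curve of increased nuclear translocation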; also: potency is read from the fitted curve at half-maximal effect). The note with it: U2OS GR-GFP nuclear translocation, laser cytometry, 2 h.
Chain of Glucocorticoid receptor (Homo sapiens) (P04150 whole entry, looked up): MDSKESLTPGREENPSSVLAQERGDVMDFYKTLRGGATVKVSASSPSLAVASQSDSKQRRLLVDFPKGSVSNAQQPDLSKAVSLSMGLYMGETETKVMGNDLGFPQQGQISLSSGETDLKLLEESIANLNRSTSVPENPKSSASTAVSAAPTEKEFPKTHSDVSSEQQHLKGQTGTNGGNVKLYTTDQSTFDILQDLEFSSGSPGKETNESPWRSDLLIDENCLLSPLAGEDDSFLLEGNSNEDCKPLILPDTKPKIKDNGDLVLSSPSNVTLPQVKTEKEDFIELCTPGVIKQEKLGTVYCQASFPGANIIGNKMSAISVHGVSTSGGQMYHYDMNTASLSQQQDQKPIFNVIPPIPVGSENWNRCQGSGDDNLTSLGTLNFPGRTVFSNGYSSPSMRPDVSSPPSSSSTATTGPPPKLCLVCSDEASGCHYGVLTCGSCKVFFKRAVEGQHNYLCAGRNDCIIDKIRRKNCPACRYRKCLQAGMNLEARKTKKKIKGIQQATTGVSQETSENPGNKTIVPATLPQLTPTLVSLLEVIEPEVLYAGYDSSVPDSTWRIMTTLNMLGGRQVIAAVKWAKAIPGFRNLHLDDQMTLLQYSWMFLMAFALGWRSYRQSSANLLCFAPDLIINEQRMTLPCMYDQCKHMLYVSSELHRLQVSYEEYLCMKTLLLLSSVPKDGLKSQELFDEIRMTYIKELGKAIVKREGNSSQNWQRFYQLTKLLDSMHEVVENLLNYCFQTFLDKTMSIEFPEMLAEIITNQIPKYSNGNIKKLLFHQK
Test [6] shares this target. The experiment in a line: GR-EFC Redistribution (AID 451; calls by dose curve; also: potency is read from the fitted curve at half-maximal effect). The note with it: CHO-K1 GR-EFC translocation, beta-gal luminescence, 2 h. A digest of the protocol:
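Translocation of GR-ED fusion to nuclear EA restores b-gal, read by luminescence after 1 h room-temperature detection. Engineered CHO-K1 biosensor cells, 1,000/well, exposed 2 h at 37 C to titrations up to 46 uM final.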

In test [7] the target is Mitogen-activated protein kinase 10 (Mus musculus) (UniProt Q61831). The experiment in a line: JNK3 AlphaScreen Assay (AID 530).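 Also: kinase came from lysate of stimulated human HepG2 cells; signal reports phosphorylation of biotinylated GST-cJun 1-79 at Ser73 with 10 µM ATP; % is scaled to controls: 0 for no effect and ±100 for the full control effect.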 The settings on record: JNK3 lysate, c-Jun phosphorylation; series mostly up to 11.4 µM. The method in brief:
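Kinase buffer: 20 mM Tris-HCl pH 7.6, 10 mM MgCl2, 1 mM DTT, 0.1 mM Na3VO4, 0.01% Tween-20; ATP 10 uM. Substrate biotin-GST-cJun(1-79), enzyme from activated HepG2 lysates. Detection by Ser73 phospho-antibody AlphaScreen.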
A general note: In Alpha technology, singlet oxygen from a donor bead excites a nearby acceptor bead.

The target in test [8] is 3',5'-cyclic-AMP phosphodiesterase 4B (Homo sapiens) (UniProt Q07343). Kind of test: qHTS Assay for Inhibitors of PDE-IV (AID 607; active = well fitted activation curve with a large enough effect in the main read-out, with a control signal flat, not every such curve was filed as active; also: % of control where 0% means no effect). The note with it: HEK293 ACTOne CNG channel cells, membrane potential fluorescence; series mostly up to 22.9 µM. A digest of the protocol: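 ACTOne HEK293 cells carry a modified cAMP-gated CNG channel and express endogenous PDE4; plated 1000 cells/well, compounds up to 22.9 uM final. Membrane-potential dye fluorescence (ex 535/em 590) was read; parental cells received 10 uM forskolin + 100 uM RO 20-1724.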
Chain of 3',5'-cyclic-AMP phosphodiesterase 4B (Homo sapiens) (Q07343 whole entry, looked up): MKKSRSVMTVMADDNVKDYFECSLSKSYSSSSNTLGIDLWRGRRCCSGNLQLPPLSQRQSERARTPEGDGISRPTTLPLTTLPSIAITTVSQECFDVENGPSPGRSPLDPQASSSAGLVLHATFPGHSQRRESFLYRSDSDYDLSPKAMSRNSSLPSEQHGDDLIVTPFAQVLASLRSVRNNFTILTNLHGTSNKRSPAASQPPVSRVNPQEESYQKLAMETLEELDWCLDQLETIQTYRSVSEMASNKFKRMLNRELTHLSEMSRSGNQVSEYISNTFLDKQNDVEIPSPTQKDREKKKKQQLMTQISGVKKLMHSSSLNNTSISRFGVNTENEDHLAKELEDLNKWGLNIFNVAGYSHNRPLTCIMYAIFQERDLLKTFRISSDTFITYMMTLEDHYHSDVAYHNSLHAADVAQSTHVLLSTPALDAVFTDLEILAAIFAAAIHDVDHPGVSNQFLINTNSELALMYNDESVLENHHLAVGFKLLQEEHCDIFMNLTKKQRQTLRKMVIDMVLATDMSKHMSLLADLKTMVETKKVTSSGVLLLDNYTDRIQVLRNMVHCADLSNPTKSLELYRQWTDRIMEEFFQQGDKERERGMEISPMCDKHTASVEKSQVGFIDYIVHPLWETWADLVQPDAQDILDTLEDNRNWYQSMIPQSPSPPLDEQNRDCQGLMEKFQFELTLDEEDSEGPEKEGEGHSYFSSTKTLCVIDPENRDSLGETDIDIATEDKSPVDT

Test [9] addresses Cytochrome P450 3A4 (Homo sapiens) (UniProt P08684). Kind of test: qHTS Assay for Activators of Cytochrome P450 3A4 (AID 885; active = well fitted curve in the direction sought with a large enough effect; an effect the other way counts as inactive or inconclusive; also: nearly all actives have a fitted effect of over 65% in size). The note with it: recombinant CYP3A4, Luciferin-PPXE luminescence, 60 min; series mostly up to 11.4 µM. A digest of the protocol: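 CYP3A4 activity: Luciferin-PPXE O-dealkylation, 25uM substrate, 200mM KPO4, RT throughout. Read-out is luciferase luminescence; higher values reflect activation.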
(In general: Quantitative high-throughput screening tests each substance at several concentrations.)

The target in test [10] is Cytochrome P450 2C19 (Homo sapiens) (UniProt P33261). The experiment in a line: qHTS Assay for Inhibitors and Substrates of Cytochrome P450 2C19 (AID 899; active = well fitted curve in the direction sought with a large enough effect; an effect the other way counts as inactive or inconclusive; also: nearly all actives have a fitted effect of over 60% in size; also: potency is read from the fitted curve at half-maximal effect). The settings on record: recombinant CYP2C19, luciferin-H EGE luminescence; series mostly up to 11.4 µM. The method in brief: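 Reactions contain 5nM enzyme, 10uM Luciferin-H EGE (KM) and 50mM KPO4; compound preincubates 10 min at 37C, NADPH regeneration starts turnover for 60 min. Luminescence after detection reagent gives activity.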
Chain of Cytochrome P450 2C19 (Homo sapiens) (P33261 whole entry, looked up): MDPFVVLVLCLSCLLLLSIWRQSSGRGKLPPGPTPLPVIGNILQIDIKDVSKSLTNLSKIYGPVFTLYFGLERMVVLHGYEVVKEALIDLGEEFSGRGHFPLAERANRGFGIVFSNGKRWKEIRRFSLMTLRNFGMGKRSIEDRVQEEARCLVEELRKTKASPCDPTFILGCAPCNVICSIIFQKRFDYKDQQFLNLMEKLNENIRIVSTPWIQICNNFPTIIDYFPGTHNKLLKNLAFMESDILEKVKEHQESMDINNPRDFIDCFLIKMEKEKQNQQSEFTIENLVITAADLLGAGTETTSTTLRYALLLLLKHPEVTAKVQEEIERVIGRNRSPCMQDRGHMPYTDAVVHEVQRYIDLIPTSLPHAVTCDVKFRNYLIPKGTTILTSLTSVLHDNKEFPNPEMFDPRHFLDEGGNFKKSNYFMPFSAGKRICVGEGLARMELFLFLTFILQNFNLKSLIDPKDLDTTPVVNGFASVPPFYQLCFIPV

Test [11] is described as follows: qHTS Assay for Identification of Small Molecule Agonists for Hypoxia Response Element Signaling Pathway (AID 914; active = well fitted activation curve with a large enough effect in the signal ratio, with a control signal flat, not every such curve was filed as active; the % refers to the signal ratio; also: % of control where 0% means no effect). The note with it: ME-180 HRE-bla reporter, beta-lactamase ratio, CoCl2, 17 h; activation: stronger effect = higher value. The method in brief:
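Positive modulation of EC50 CoCl2-induced hypoxia response element signaling is measured in ME-180 cells with a beta-lactamase reporter. Compounds are titrated, incubation runs 17 hours, and %Activity derives from the blue/green ratio.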

Test [12] can be described thus: Stat Signaling Pathway (AID 446).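 Also: ME-180 cervical cancer cells given 40 pM IL-6 alongside compound; SIE-controlled beta-lactamase reporter measured as 460/530 nm FRET emission ratio; % is scaled to controls: 0 for no effect and ±100 for the full control effect.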 The settings on record: ME-180 (cervical carcinoma) SIE beta-lactamase reporter, IL-6 stimulated, 5 h; at 7.69 µM (top of the series) unless noted. A digest of the protocol: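 Compound effects on IL-6-induced STAT reporter activity were measured in ME-180 cells. After overnight culture, cells were co-treated with 40 pM IL-6 for 5 hrs before beta-lactamase substrate loading at room temperature.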

The target in test [13] is Cytochrome P450 2C9 (Homo sapiens) (UniProt P11712). Kind of test: qHTS Assay for Inhibitors and Substrates of Cytochrome P450 2C9 (AID 883; active = well fitted curve in the direction sought with a large enough effect; an effect the other way counts as inactive or inconclusive; also: potency is read from the fitted curve at half-maximal effect; nearly all actives have a fitted effect of over 60% in size). The note with it: recombinant CYP2C9, luciferin-H luminescence, 60 min; series mostly up to 11.4 µM. A digest of the protocol: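 Turnover of Luciferin-H (100uM, KM) by 10nM human CYP2C9 was measured over 60 min at 37C with NADPH regeneration; inhibitors and some substrates reduce luminescence. Data normalized to sulphaphenazole 57uM.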
Chain of Cytochrome P450 2C9 (Homo sapiens) (P11712 whole entry, looked up): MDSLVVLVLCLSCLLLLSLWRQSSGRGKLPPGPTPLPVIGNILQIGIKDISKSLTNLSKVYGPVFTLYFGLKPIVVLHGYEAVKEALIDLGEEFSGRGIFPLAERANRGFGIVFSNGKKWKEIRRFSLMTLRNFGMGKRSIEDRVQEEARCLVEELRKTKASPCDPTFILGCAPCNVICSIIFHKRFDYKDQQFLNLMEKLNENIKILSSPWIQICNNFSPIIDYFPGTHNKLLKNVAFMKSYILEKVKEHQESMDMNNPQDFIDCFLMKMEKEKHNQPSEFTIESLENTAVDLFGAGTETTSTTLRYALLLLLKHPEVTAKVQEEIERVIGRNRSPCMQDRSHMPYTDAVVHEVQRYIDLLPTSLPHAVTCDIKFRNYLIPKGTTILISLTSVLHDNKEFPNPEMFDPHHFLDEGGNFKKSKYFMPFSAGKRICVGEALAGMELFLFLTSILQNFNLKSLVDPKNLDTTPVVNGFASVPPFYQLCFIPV

In test [14] the target is Cytochrome P450 2D6 (Homo sapiens) (UniProt P10635). Kind of test: qHTS Assay for Inhibitors and Substrates of Cytochrome P450 2D6 (AID 891; active = well fitted curve in the direction sought with a large enough effect; an effect the other way counts as inactive or inconclusive; also: potency is read from the fitted curve at half-maximal effect; nearly all actives have a fitted effect of over 60% in size). The settings on record: recombinant CYP2D6, luciferin-ME EGE luminescence; series mostly up to 11.4 µM. The method in brief:
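Luminescent read-out of luciferin formed by 5 nM human CYP2D6 demethylating 30 uM Luciferin-ME EGE (Km level) over 60 min at room temperature after NADPH regeneration addition. Data normalized to full inhibition by 1.43 uM quinidine.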

Chain of Cytochrome P450 3A4 (Homo sapiens) (P08684 whole entry, looked up): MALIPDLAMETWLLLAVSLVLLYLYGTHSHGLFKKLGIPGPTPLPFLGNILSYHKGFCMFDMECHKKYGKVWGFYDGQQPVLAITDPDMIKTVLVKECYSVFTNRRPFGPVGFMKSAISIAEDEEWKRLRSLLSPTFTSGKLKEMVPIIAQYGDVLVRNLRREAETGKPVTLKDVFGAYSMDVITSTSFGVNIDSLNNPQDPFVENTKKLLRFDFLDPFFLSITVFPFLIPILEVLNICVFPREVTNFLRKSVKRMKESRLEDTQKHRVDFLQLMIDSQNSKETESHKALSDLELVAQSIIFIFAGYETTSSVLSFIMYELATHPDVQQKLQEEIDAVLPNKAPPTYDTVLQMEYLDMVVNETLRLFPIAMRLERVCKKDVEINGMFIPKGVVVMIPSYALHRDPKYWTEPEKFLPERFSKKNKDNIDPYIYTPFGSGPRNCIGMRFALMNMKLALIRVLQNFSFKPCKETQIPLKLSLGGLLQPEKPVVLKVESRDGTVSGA
Chain of Cytochrome P450 2D6 (Homo sapiens) (P10635 whole entry, looked up): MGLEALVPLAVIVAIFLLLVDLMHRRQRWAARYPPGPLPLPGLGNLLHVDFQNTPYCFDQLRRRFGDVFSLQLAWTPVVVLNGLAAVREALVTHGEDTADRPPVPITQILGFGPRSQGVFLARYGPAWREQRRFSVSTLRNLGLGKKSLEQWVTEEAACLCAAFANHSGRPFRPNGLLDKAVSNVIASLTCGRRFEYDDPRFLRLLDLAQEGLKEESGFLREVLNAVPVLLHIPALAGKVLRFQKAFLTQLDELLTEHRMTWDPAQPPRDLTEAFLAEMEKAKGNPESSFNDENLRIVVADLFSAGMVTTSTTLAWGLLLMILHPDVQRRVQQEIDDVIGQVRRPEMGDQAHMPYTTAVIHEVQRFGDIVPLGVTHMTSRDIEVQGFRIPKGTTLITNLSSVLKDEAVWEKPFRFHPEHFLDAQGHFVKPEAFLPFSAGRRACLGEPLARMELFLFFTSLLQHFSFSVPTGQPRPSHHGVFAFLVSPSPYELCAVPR

For the molecule `S=C(CSc1ccccc1)Nc1cccc2ccccc12`, the Potency in [1] is more than 11.4 µM; in test [3], 1.26 µM (active); in test [5], more than 46 µM; in [6], more than 9.22 µM; in [10], 0.794 µM (active). In addition, the activity change, negative = inhibition was 8.58% in test [2] and -12.1% in [4]. Moreover, the Potency result in [7], in test [8] and in test [9] was “inactive” throughout.

Turning to `C[N+](C)(C)c1ncnc2c1ncn2[C@@H]1CCCCO1`, the Potency in test [1] is more than 11.4 µM; in test [5], more than 46 µM; in test [6] it was more than 9.22 µM. Besides, the activity change, negative = inhibition is 10.7% in test [2], 2.3% [at 2.29 µM] in test [3] and 5.08% in test [4]. Besides, the Potency entry in [7], in test [8] and in test [10] was “inactive” in each case.

For `O=C(CSc1nc2ccccc2s1)c1sc2sc3ccccc3[n+]2c1O`, the Potency in [1] was more than 11.4 µM; in test [3], 5.01 µM (active); in test [5], more than 46 µM; in test [6], more than 9.22 µM. Also, the activity change, negative = inhibition in [2] is -9.47%; in [4], 6.64%. Besides, the Potency result in test [7] and in test [8] was “inactive” throughout. The activation in [11] is -16.9%.

Take `C[C@@]12CC[C@@H]3[C@H](CCC4=CC(=O)CC[C@]43C)[C@@H]1CC[C@@H]2C(=O)Cn1cnc2c(=S)nc[nH]c21`: the results for the Potency in [1], in test [5] and in [6] were more than 11.4 µM, more than 46 µM and more than 9.22 µM, respectively. In test [2], the activity change, negative = inhibition is 2.82%. The Potency result in test [3] and in [7] was “inactive” each time. Besides, the activity, negative = inhibition in [12] is -2.06%.

As for `COC(=O)CC[C@@H](C)[C@H]1CC[C@H]2[C@H]3CC[C@H]4C[C@@H]5CC[C@@]4(C)C3(O5)[C@@H](Br)[C@@H](Br)[C@@]12C`, the Potency in test [1] was more than 11.4 µM; in test [5], more than 46 µM; in test [6], more than 9.22 µM; in test [13], 2.51 µM (active). Moreover, the activity change, negative = inhibition in test [2] was 21.4%; in [4], 8.56%. Further, the Potency entry in test [3], in test [8] and in [9] was “inactive” each time.

Turning to `O=C(O)C[n+]1ccccc1`, the Potency in test [1] is more than 11.4 µM. For the same molecule, the activity change, negative = inhibition in test [2] was -3.27%; in test [4] it was -24%. For the same molecule, the Potency entry in [3], in test [7] and in [8] was “inactive” in each case.

Take `O=C(O)CSc1ccn(Cc2ccccc2)c1`: the Potency is more than 11.4 µM in test [1], more than 46 µM in test [5] and more than 9.22 µM in test [6]. Further, the figures for the activity change, negative = inhibition in test [2] and in test [4] were -4.91% and 1.69%, respectively. Moreover, the Potency result in test [3], in [7], in test [8] and in [10] was “inactive” each time.

In the case of `O=C(O)[C@@H](O)[C@@H](O)[C@@H](O)[C@@H](O)c1nc2ccccc2s1`, the Potency is more than 11.4 µM in [1]; 3.98 µM (active) in test [3]; more than 46 µM in [5]; more than 9.22 µM in [6]; 3.16 µM (active) in test [10]. The activity change, negative = inhibition in [2] was 11.6%; in test [4], -1.53%. The Potency entry in test [7] and in test [8] was “inactive” each time.

In the case of `Sc1ccc2ccccc2c1CNCc1ccccc1`, the Potency was more than 11.4 µM in test [1]; 1.26 µM (active) in test [3]; more than 46 µM in [5]; more than 9.22 µM in [6]; 1.26 µM (active) in test [14]. Further, the results for the activity change, negative = inhibition in [2] and in [4] were 12.3% and -0.525%, respectively. The Potency result in [7] and in test [8] was “inactive” each time.

The values above are taken from PubChem BioAssay (NCATS).
